The nature of assay [1]: NCI Yeast Anticancer Drug Screen. Data for the rad50 strain (AID 155).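 Further: 0% = growth of vehicle-only cultures of the same strain.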 The note with it: S. cerevisiae rad50 strain growth inhibition, stronger effect = higher value. The method, boiled down:
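Compounds were tested on a yeast strain with an engineered DNA damage repair alteration; the reported value is growth inhibition normalised to vehicle treatment.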

Assay [2] is described as follows: NCI Yeast Anticancer Drug Screen. Data for the mec2-1 strain (AID 157). Conditions: S. cerevisiae mec2-1 strain, stronger effect = higher value. The method, boiled down: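 Cells of the genetically defined mec2-1 yeast strain are incubated with test compound. Inhibition of growth is calculated against vehicle-treated controls.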
A short description of assay [3]: NCI Yeast Anticancer Drug Screen. Data for the sgs1 mgt1 strain (AID 161).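 Further: 0% = growth of cultures given vehicle only.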 Conditions: S. cerevisiae sgs1 mgt1 strain, stronger effect = higher value. The method, boiled down: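 Read-out: growth inhibition vs vehicle controls. Cells: mutant yeast strain deficient in DNA damage repair.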
Assay [4] is described as follows: NCI Yeast Anticancer Drug Screen. Data for the cln2 rad14 strain (AID 165).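 Further: 0% = growth equal to vehicle treated cultures.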 The note with it: S. cerevisiae cln2 rad14 strain, stronger effect = higher value. The method, boiled down:
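The screen exposed genetically defined yeast (cln2 rad14) to test compounds and scored growth inhibition relative to vehicle-treated controls.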

Assay [5] in a line: NCI Yeast Anticancer Drug Screen. Data for the bub3 strain (AID 167). Conditions: S. cerevisiae bub3 mutant strain, stronger effect = higher value. The method, boiled down: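 Growth of a checkpoint-deficient yeast mutant is measured after compound exposure. Values represent inhibition relative to vehicle.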
A short description of assay [6]: NCI Yeast Anticancer Drug Screen. Data for the mlh1 rad18 strain (AID 175). The note with it: S. cerevisiae mlh1 rad18 strain growth inhibition, stronger effect = higher value. The method, boiled down: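 Compound-treated yeast growth, normalised to vehicle controls. Strain bears defined DNA repair mutations.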
Where [7] appears, read: at 5.0 µM (retest, dose inferred, filed as 0.5).
[8] abbreviates: at 50.0 µM (retest, dose inferred, filed as 5.0).

SMILES strings stand for the structures. “And” between values parts separate entries of the source, which are not always exact repeats. Equal values may be shown once. This is part of a sample that, as a whole, favours compounds with a hit. Of some 79,000 tested, about 15% had one in any assay. The source holds several records for some structures; these can differ, active in one and inactive in another. The source made the active and inactive calls. No stated cut-off is given here; in the data, active means growth inhibition above about 70%; inactive means the rest.

On to `CC(C)(Cc1nocc1C(C)(C)CC#N)c1cc(CC(C)(C)C2(C)OCCO2)no1`, for which the growth inhibition in assay [1] (setting [7]) was -4% (inactive); in assay [1] (setting [8]), 0% (inactive); in assay [1] (at 50.0 µM), -9.6% (inactive); in assay [2] (setting [7]) it was 0% (inactive); in assay [2] (setting [8]), -1% (inactive); in assay [2] (at 50.0 µM), 9.45% (inactive). Also, the growth inhibition in assay [3] (setting [7]) was -8% (inactive); in assay [3] (setting [8]), 1% (inactive); in assay [3] (at 50.0 µM), -7.8% (inactive); in assay [4] (setting [7]), 2% (inactive); in assay [4] (setting [8]), -6% (inactive); in assay [4] (at 50.0 µM) it was 25.3% (inactive). Besides, the growth inhibition in assay [5] (setting [7]) was -7% (inactive); in assay [5] (setting [8]), -6% (inactive); in assay [5] (at 50.0 µM) it was -47.8% (inactive); in assay [6] (setting [7]), -3% (inactive); in assay [6] (setting [8]), -4% (inactive); in assay [6] (at 50.0 µM), -9.8% (inactive).
In the case of `Nc1nc(N)c2nc3c4ccccc4c4ccccc4c3nc2n1`, the growth inhibition in assay [1] (setting [7]) is 2% (inactive); in assay [1] (setting [8]), 35% (inactive); in assay [1] (at 50.0 µM), 56.5% (inactive); in assay [2] (setting [7]), 1% (inactive); in assay [2] (setting [8]), 30% (inactive); in assay [2] (at 50.0 µM), 38.5% (inactive). The growth inhibition in assay [3] (setting [7]) is 0% (inactive); in assay [3] (setting [8]), 32% (inactive); in assay [3] (at 50.0 µM), 21.7% (inactive); in assay [4] (setting [7]), 1% (inactive); in assay [4] (setting [8]), 3% (inactive); in assay [4] (at 50.0 µM), 68.8% (inactive). For the same compound, the growth inhibition in assay [5] (setting [7]) is 7% (inactive); in assay [5] (setting [8]) it was 38% (inactive); in assay [5] (at 50.0 µM) it was 74.5% (active); in assay [6] (setting [7]) it was 5% (inactive); in assay [6] (setting [8]), 44% (inactive); in assay [6] (at 50.0 µM) it was 69.5% (inactive).
Consider `Nc1ncnc2c1ncn2CCCl`, for which the growth inhibition is 2% (inactive) in assay [1] (setting [7]); -4% (inactive) in assay [1] (setting [8]); 8.2% (inactive) in assay [1] (at 50.0 µM); -2% (inactive) in assay [2] (setting [7]); 5% (inactive) in assay [2] (setting [8]); -1.35% (inactive) in assay [2] (at 50.0 µM). Moreover, the growth inhibition in assay [3] (setting [7]) is 2% (inactive); in assay [3] (setting [8]) it was 10% (inactive); in assay [3] (at 50.0 µM), 14.3% (inactive); in assay [4] (setting [7]), -7% (inactive); in assay [4] (setting [8]) it was 5% (inactive); in assay [4] (at 50.0 µM), -6.85% (inactive). The growth inhibition is -2% (inactive) in assay [5] (setting [7]); 6% (inactive) in assay [5] (setting [8]); 32.4% (inactive) in assay [5] (at 50.0 µM); -2% (inactive) in assay [6] (setting [7]); -4% (inactive) in assay [6] (setting [8]); 50.2% (inactive) in assay [6] (at 50.0 µM).
Take `CN1C=c2c3c(ccc2=C2C=CC4C=C5OCOC5=CC4=C21)OCO3` (stereo not drawn): the growth inhibition in assay [1] (setting [7]) was 48% (inactive) and 33% (inactive); in assay [1] (setting [8]), 97% (active) and 98% (active); in assay [1] (at 50.0 µM), 92% (active) and 91.6% (active); in assay [2] (setting [7]), 32% (inactive) and 11% (inactive); in assay [2] (setting [8]), 98% (active) and 99% (active); in assay [2] (at 50.0 µM) it was 93.3% (active) and 93% (active). Moreover, the growth inhibition in assay [3] (setting [7]) is 56% (inactive) and 13% (inactive); in assay [3] (setting [8]) it was 98% (active) and 99% (active); in assay [3] (at 50.0 µM) it was 93% (active) and 92.8% (active); in assay [4] (setting [7]), 37% (inactive) and 11% (inactive); in assay [4] (setting [8]), 98% (active) and 99% (active); in assay [4] (at 50.0 µM), 92% (active). Further, the growth inhibition in assay [5] (setting [7]) is 74% (active) and 17% (inactive); in assay [5] (setting [8]), 98% (active) and 99% (active); in assay [5] (at 50.0 µM), 92.5% (active) and 91.8% (active); in assay [6] (setting [7]), 63% (inactive) and 30% (inactive); in assay [6] (setting [8]) it was 97% (active); in assay [6] (at 50.0 µM), 92.5% (active) and 91.7% (active).
On to `C=C1C(=O)OC2C[C@@]3(C)CCC[C@H](C)C3=CC12` (stereo partly drawn) (tested in a mixture with another compound), for which the growth inhibition in assay [1] (setting [7]) was 15% (inactive); in assay [1] (setting [8]), 97% (active); in assay [1] (at 50.0 µM), 85.2% (active); in assay [2] (setting [7]), 32% (inactive); in assay [2] (setting [8]) it was 99% (active); in assay [2] (at 50.0 µM), 93% (active). Besides, the growth inhibition in assay [3] (setting [7]) was 27% (inactive); in assay [3] (setting [8]), 99% (active); in assay [3] (at 50.0 µM) it was 93.1% (active); in assay [4] (setting [7]), 19% (inactive); in assay [4] (setting [8]), 79% (active); in assay [4] (at 50.0 µM), 60.5% (inactive). Further, the growth inhibition is 5% (inactive) in assay [5] (setting [7]); 97% (active) in assay [5] (setting [8]); 92.5% (active) in assay [5] (at 50.0 µM); 23% (inactive) in assay [6] (setting [7]); 98% (active) in assay [6] (setting [8]); 89.2% (active) in assay [6] (at 50.0 µM).
As for `CCN(CC)c1ccc(/C=C/c2ccnc3ccccc23)cc1`, the growth inhibition is -11% (inactive) and 0% (inactive) in assay [1] (setting [7]); 95% (active) and 98% (active) in assay [1] (setting [8]); 99% (active) and 98.3% (active) in assay [1] (at 50.0 µM); -3% (inactive) and 1% (inactive) in assay [2] (setting [7]); 98% (active) and 99% (active) in assay [2] (setting [8]); 99% (active) and 97.8% (active) in assay [2] (at 50.0 µM). Besides, the growth inhibition in assay [3] (setting [7]) is 4% (inactive) and -3% (inactive); in assay [3] (setting [8]) it was 94% (active) and 98% (active); in assay [3] (at 50.0 µM), 99.1% (active) and 98.5% (active); in assay [4] (setting [7]), -10% (inactive) and 7% (inactive); in assay [4] (setting [8]) it was 97% (active) and 98% (active); in assay [4] (at 50.0 µM), 98.6% (active) and 97.5% (active). Also, the growth inhibition was 28% (inactive) and -4% (inactive) in assay [5] (setting [7]); 98% (active) and 99% (active) in assay [5] (setting [8]); 98.7% (active) and 98.3% (active) in assay [5] (at 50.0 µM); 17% (inactive) and 16% (inactive) in assay [6] (setting [7]); 97% (active) and 98% (active) in assay [6] (setting [8]); 98.3% (active) and 97.4% (active) in assay [6] (at 50.0 µM).
